Measured values published in the antibiotic and cytotoxicity screens of Wong et al. (2023).
The campaign covered roughly 39,000 compounds. About 1,500 (3.8%) were called active. The entries come from a sample that favours actives as a whole.

tested on: HSkMC (human skeletal muscle cells); assay: cytotoxicity call (relative viability < 0.9); settings: 10 µM

| SMILES | cytotoxicity call |
| --- | --- |
| Cc1cc(C(=O)O)cc(S(N)(=O)=O)c1 | inactive |
| C[C@@H]1CN([C@H](C)CO)C(=O)c2cc(NS(=O)(=O)c3ccccc3)ccc2O[C@@H](C)CCCCO[C@@H]1CN(C)Cc1ccccc1 | inactive |
| C[C@@H]1CN([C@@H](C)CO)C(=O)c2cc(NC(=O)Nc3ccc(C(F)(F)F)cc3)ccc2O[C@@H]1CN(C)Cc1ccc(Cl)c(Cl)c1 | active |
| O=C(O)[C@@H]1CCCNC1 | inactive |
| COc1ccc(S(=O)(=O)Nc2ccc3c(c2)C(=O)N([C@@H](C)CO)C[C@H](C)[C@H](CN(C)Cc2ccc(C(F)(F)F)cc2)OCCCC[C@H](C)O3)cc1 | active |
| C[C@@H]1CN([C@H](C)CO)C(=O)Cc2cc(NC(=O)Nc3ccc(C(F)(F)F)cc3)ccc2O[C@@H]1CN(C)C(=O)Nc1ccc(C(F)(F)F)cc1 | active |
| COc1ccc(NC(=O)N(C)C[C@@H]2Oc3ncc(C#CCN(C)C)cc3C(=O)N([C@H](C)CO)C[C@@H]2C)cc1 | inactive |
| C[C@H](CO)N1C[C@H](C)[C@H](CN(C)Cc2ccc(Cl)c(Cl)c2)Oc2ccc(NS(=O)(=O)c3ccc(F)cc3)cc2CC1=O | inactive |
| CNC[C@H]1OCCCC[C@H](C)Oc2ccc(NC(=O)CCCN(C)C)cc2C(=O)N([C@H](C)CO)C[C@@H]1C | inactive |
| C[C@H](CO)N1C[C@H](C)[C@@H](CN(C)Cc2ccc(Cl)c(Cl)c2)Oc2c(NC(=O)Nc3cccc4ccccc34)cccc2C1=O | active |
| Cn1nc(CN2CCCC2=O)c2c1CN(C(=O)CO)C2 | inactive |
| C[C@H]1CCCCO[C@H](CN(C)CC2CCCCC2)[C@@H](C)CN([C@@H](C)CO)C(=O)c2cc(NC(=O)Nc3ccc(F)cc3)ccc2O1 | inactive |
| C[C@@H]1CN([C@@H](C)CO)C(=O)Cc2cc(NC(=O)Nc3ccc(C(F)(F)F)cc3)ccc2O[C@@H]1CN(C)C(=O)NC1CCCCC1 | active |
| C[C@@H]1CN([C@@H](C)CO)S(=O)(=O)c2ccc(/C=C/c3ccccc3)cc2O[C@@H]1CN(C)C(=O)Nc1cc(F)ccc1F | inactive |
| Nc1ncn(C2OC(CO)C(O)C2O)c(=O)n1 (stereo not given) | inactive |
| COC(=O)C[C@H]1CC[C@@H]2[C@H](COC[C@H](O)CN2S(=O)(=O)c2ccc(F)cc2)O1 | inactive |
| C[C@@H]1CCCCO[C@@H](CN(C)Cc2ccc(Cl)c(Cl)c2)[C@H](C)CN([C@H](C)CO)C(=O)c2cc(NC(=O)CCC(F)(F)F)ccc2O1 | inactive |

| SMILES | cytotoxicity call |
| --- | --- |
| COc1ccc(C2=NS(=O)(=O)N(C)C(C(=O)N3CCC(C(N)=O)CC3)=C2)cc1 | inactive |
| C[C@@H]1CN([C@@H](C)CO)C(=O)c2cccc(NS(C)(=O)=O)c2O[C@@H]1CN(C)S(=O)(=O)c1cn(C)cn1 | inactive |
| C=CCC[C@@H](Cc1ccc(F)cc1)C(=O)OC[C@@H](Cc1c[nH]c2ccccc12)NC(=O)[C@@H](CC=C)CC(=O)N(CCO)Cc1ccccc1 | active |
| Cc1ccc(S(=O)(=O)Nc2ccc3c(c2)CC(=O)N([C@@H](C)CO)C[C@H](C)[C@@H](CN(C)Cc2ccc(-c4ccccc4)cc2)O3)cc1 | active |
| COc1cc(NC(=O)c2cccc(-n3cc(NC(=O)Nc4cccc(C)c4)cn3)c2)cc(OC)c1OC | active |
| CCc1cccc(NC(=O)O[C@H]2[C@H](OC(=O)Nc3ccccc3-c3ccccc3)[C@H](OC(=O)Nc3ccccc3-c3ccccc3)[C@@H](OC)O[C@@H]2CO)c1 | inactive |
| CC(C)NC(=O)Nc1cccc2c1O[C@H](CN(C)C(=O)NC1CCCCC1)[C@H](C)CN([C@@H](C)CO)C2=O | inactive |
| C[C@H]1CN([C@@H](C)CO)C(=O)c2cccc(NC(=O)Nc3ccc(F)cc3)c2O[C@H]1CN(C)C(=O)Nc1cccc2ccccc12 | inactive |
| C[C@H]1CCCCO[C@@H](CN(C)C(=O)Nc2ccc3c(c2)OCO3)[C@@H](C)CN([C@@H](C)CO)C(=O)c2cc(NC(=O)c3ccccc3)ccc2O1 | inactive |
| C[C@H](CO)N1C[C@H](C)[C@H](CN(C)C(=O)Nc2ccc3c(c2)OCO3)OCc2cn(nn2)CCCC1=O | inactive |
| S=C(c1cccs1)N1CCCC1 | inactive |
| O=C1[C@@H]2[C@@H](C(=O)N1CCO)[C@@H]1C=C[C@@H]2C1 | inactive |
| Cc1noc(C)c1S(=O)(=O)Nc1ccc2c(c1)C(=O)N([C@@H](C)CO)C[C@@H](C)[C@@H](CN(C)CC1CCCCC1)OCCCC[C@H](C)O2 | inactive |
| C[C@@H]1CN([C@H](C)CO)C(=O)c2cc(NS(C)(=O)=O)ccc2O[C@@H]1CN(C)C(=O)Nc1ccc(C(F)(F)F)cc1 | inactive |
| CC(C)NC(=O)Nc1cccc2c1O[C@@H](CN(C)S(=O)(=O)c1ccccc1)[C@H](C)CN([C@H](C)CO)C2=O | inactive |
| C[C@@H]1CCCCO[C@H](CN(C)Cc2ccc(C(F)(F)F)cc2)[C@H](C)CN([C@@H](C)CO)C(=O)c2cc(NC(=O)Cc3ccccc3)ccc2O1 | inactive |
| C[C@H](CO)N1C[C@H](C)[C@H](CN(C)S(=O)(=O)c2ccc(Cl)cc2)Oc2ccc(NC(=O)CCN3CCOCC3)cc2CC1=O | inactive |
